Screening data as filed in PubChem BioAssay.
NPR2 activator: GC-B (human) receptor activation; 370,000 compounds, 0.11% hits; HEK293-GC-B cells, CNP EC30, cGMP TR-FRET; 0% at EC30 CNP, 100% saturating CNP; P20594; activation, % at 10 µM;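 active = activation at 10 µM reaching about 35% in either raw or pattern-adjusted values, limit read from the data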
Neddyl block: inhibitors of human cullin neddylation | TR-FRET cullin neddylation, biochemical | inhibition, % at 25 µM | 360,000 compounds, 0.58% hits; in the data active = inhibition above about 36%
Target sequence (P61081 whole entry, looked up): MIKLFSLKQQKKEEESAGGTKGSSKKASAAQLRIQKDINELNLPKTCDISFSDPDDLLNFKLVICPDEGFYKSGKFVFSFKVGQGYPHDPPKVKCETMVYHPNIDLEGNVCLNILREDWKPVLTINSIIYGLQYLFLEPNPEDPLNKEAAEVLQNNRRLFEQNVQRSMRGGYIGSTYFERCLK
Target sequence (Q13564 whole entry, looked up): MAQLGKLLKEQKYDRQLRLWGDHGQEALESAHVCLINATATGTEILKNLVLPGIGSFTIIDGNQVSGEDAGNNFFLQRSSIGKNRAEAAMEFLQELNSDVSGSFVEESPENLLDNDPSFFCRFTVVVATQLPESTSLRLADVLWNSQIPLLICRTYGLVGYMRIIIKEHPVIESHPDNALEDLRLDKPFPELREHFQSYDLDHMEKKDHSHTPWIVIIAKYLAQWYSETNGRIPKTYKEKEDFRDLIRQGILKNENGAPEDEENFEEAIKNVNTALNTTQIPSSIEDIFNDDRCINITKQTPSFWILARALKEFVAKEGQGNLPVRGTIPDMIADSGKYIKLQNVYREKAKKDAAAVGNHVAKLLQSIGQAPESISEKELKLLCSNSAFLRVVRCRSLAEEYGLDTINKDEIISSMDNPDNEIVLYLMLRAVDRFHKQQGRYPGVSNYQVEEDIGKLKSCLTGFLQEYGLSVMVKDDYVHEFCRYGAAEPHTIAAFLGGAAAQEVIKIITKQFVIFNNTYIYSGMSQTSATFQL
A3G deaminase: blocks human APOBEC3G single-stranded DNA deamination; Q9HC16; 330,000 compounds, 0.28% hits; recombinant A3G, ssDNA deamination FAM/TAMRA fluorescence; AID 493012; inhibition, % at 20 µM;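 active = inhibition of at least 40% at 20 µM, with no more than 30% in the related APOBEC3A deaminase screen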;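 also: plate controls were DMSO wells with A3G for no effect and wells lacking A3G enzyme for full effect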
APOBEC3A inh: blocks human APOBEC3A ssDNA deamination | P31941 | recombinant A3A, FAM/TAMRA ssDNA deamination fluorescence | inhibition, % at 20 µM | 330,000 compounds, 0.41% hits;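 active = at least 40% inhibition at 20 µM here, with at most 30% in a related deaminase screen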;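 also: plate controls were A3A with DMSO for no effect and wells lacking A3A enzyme for full effect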
PfGluPho inh: PfG6PD (Plasmodium falciparum) enzyme inhibition; AID 504690; PfGluPho enzyme, NADPH resazurin-diaphorase fluorescence; 350,000 compounds, 0.78% hits; inhibition, % at 20 µM;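 active = inhibition reaching at least a set limit at 20 µM in the primary screen, cut at about 59% in these data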;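 also: 0% = DMSO wells with substrate and 100% = DMSO wells lacking glucose-6-phosphate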
NPR1 activator: GC-A (human) enzyme activation | P16066 | HEK293 GC-A cells, cGMP TR-FRET, EC30 ANP; 0% at EC30 ANP, 100% saturating ANP | activation, % at 10 µM | 370,000 compounds, 0.14% hits | AID 1671463; in the data active = activation above about 40%
PfG6PD confirm: PfG6PD inhibition, single-dose confirmed. shares compounds with PfGluPho inh. recombinant PfGluPho, NADPH-diaphorase-resazurin fluorescence. inhibition, % at 20 µM. 2,400 compounds, 34% hits;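 active = inhibition of at least 50% at 20 µM in any single replicate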;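 also: 0% = DMSO with substrate and 100% = DMSO lacking glucose-6-phosphate substrate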
Diaphorase 10uM: inhibits diaphorase or oxidizes, flagging false PfG6PD hits. shares compounds with PfGluPho inh. inhibition, % at 20 µM. 820 compounds, 39% hits. diaphorase-coupled resazurin reduction, fluorescence, NADPH 10 uM. AID 504862;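 active = average inhibition reaching 50% or more with the compound at 20 µM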;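 also: resorufin red fluorescence formed as diaphorase reduces resazurin using NADPH; 0% = DMSO with enzyme and 100% = DMSO without enzyme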
Diaphorase 30uM: diaphorase inhibition or oxidation at 30 uM NADPH; shares compounds with PfGluPho inh; 820 compounds, 29% hits; Diaphorase/resazurin coupled assay, resorufin fluorescence; AID 504863; inhibition, % at 20 µM;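 active = inhibition averaging 50% or more, tested at 20 µM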;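 also: 0% = DMSO with enzyme and 100% = DMSO wells lacking diaphorase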
Numbers without * were called inactive; · = no result shown. Rows were chosen to be rich in hits. Some 2% of all compounds tested hit in one or more screens of this group.

SMILES | NPR2 activator | Neddyl block | A3G deaminase | APOBEC3A inh | PfGluPho inh | NPR1 activator | PfG6PD confirm | others
Cc1ccc(C(C(=O)NC(C)(C)C)N(Cc2cccs2)C(=O)c2ccc3c(c2)OCCO3)cc1 (configuration not stated) | -2.2 | -0.1 | -6.0 | -2.2 | -17.1 | -8.1 | ·
COc1cc(-c2c(-c3cc(OC)c(OC)c(OC)c3)noc2C)ccc1F | -21.6 | · | -7.9 | -2.5 | 63.3* | -14.6 | 14.3
O=C(Nc1ccccn1)c1sc2cc([N+](=O)[O-])ccc2c1Cl | -30.8 | -32.9 | 24.1 | -1.8 | 70.2* | -32.9 | 61.0* | Diaphorase 10uM=-14.9;Diaphorase 30uM=-18.0
COC(=O)c1cc(C)[nH]c2c(C)cc3nc4ccccc4c3c12 | -11.9 | · | -5.5 | -0.2 | 71.3* | -41.5 | -11.9
CCN1CCc2nc3sc(C(=O)N4CCc5ccccc5C4)c(N)c3cc2C1 | 0.4 | 9.4 | 2.5 | -0.4 | 39.6 | 4.2 | ·
CCCCNC(=O)C[C@H]1C[C@@]2(C(=O)OC)C(=C[C@H](COCc3ccccc3)O[C@@H]2C)N(Cc2ccco2)C1=O | 2.5 | · | · | · | · | 3.5 | ·
CCN=C1NC(c2ccc(Cl)cc2)C(C(=O)OC)=C(C)N1Cc1cccc(C(F)(F)F)c1 (configuration not stated) | -18.0 | · | · | · | · | -24.2 | ·
C/C(Cn1nnc([N+](=O)[O-])n1)=N\NC(=O)c1ccccc1 | · | -19.4 | -3.2 | -2.2 | 62.7* | · | 60.4* | Diaphorase 10uM=11.2;Diaphorase 30uM=13.9
C[C@@H]1C[C@H]2[C@@H](Cc3ccccc3)C(=O)N3[C@H](c4ccccc4)[C@H](C)C[C@H]3[C@@H](Cc3ccccc3)C(=O)N2[C@@H]1c1ccccc1 | 0.7 | · | · | · | · | -6.2 | ·
Cc1ccc(/C=C/C(=O)NCC2COc3ccccc3O2)o1 (configuration not stated) | -5.1 | 4.0 | -5.6 | -1.8 | 63.1* | 1.3 | 47.8* | Diaphorase 10uM=5.4;Diaphorase 30uM=-7.9
CC1=CC(=O)C(C(C)C)=C/C1=N/OS(=O)(=O)c1ccccc1 | 0.6 | -6.6 | -6.5 | -1.2 | 104.6* | -8.9 | 95.6* | Diaphorase 10uM=72.7*;Diaphorase 30uM=77.4*
Cc1cc(N2CCNC[C@H]2C)ccc1N1C[C@@H](C)O[C@@H](C)C1 | -0.6 | · | · | · | · | 0.1 | ·
Cc1cc(C(=O)Nc2nnc(C(F)(F)F)s2)cs1 | 7.8 | 7.3 | -7.5 | -1.0 | 118.7* | 0.2 | 82.0* | Diaphorase 10uM=77.3*;Diaphorase 30uM=72.0*
Cc1ccc(C)c(NC(=O)CN(C)C(=O)c2ccc3[nH]c4c(c3c2)CC(C)CC4)c1 (configuration not stated) | -4.9 | 25.5 | -6.0 | -4.7 | 70.5* | -2.6 | 19.8
CCOc1ccccc1NS(=O)(=O)c1c(C)noc1C | 0.1 | 1.8 | -3.8 | -1.9 | 63.2* | 0.3 | 54.4* | Diaphorase 10uM=45.4;Diaphorase 30uM=33.9
CCc1ccc(CCNC(=O)OC2CC3CC2[C@H]2CCCCN2[C@H]3C)cc1 (some centres not stated) | 1.4 | · | · | · | · | -1.9 | ·
CC(C(=O)NCC(=O)Nc1ccc(F)c(F)c1F)N1CCN(c2ccc(O)cc2)CC1 (configuration not stated) | -1.1 | -8.6 | 13.1 | -2.9 | 69.8* | -6.7 | 43.4
c1ccc(CNC2CCC23CCC(c2ccccc2)CC3)cc1 (configuration not stated) | -9.7 | · | · | · | · | -4.4 | ·
CC(=O)c1sc(NCc2ccc(C)cc2)nc1C | 5.2 | -48.3 | -2.6 | 3.4 | -15.8 | 4.2 | ·
C=CCNC(=O)Nc1ccc2c(c1)[C@]1(CC(=O)N(CC(C)C)C1c1ccccc1)C(=O)N2C (some centres not stated) | -8.5 | · | · | · | · | -1.4 | ·
Cn1c2ccccc2c2ccc3c(c21)C(=O)C=CC3=O | 4.9 | 29.7 | · | · | 80.8* | 15.3 | 53.3* | Diaphorase 10uM=-39.8;Diaphorase 30uM=-6.8
CC(C)c1nnc(NC(=O)c2ccc3c(c2)OCO3)s1 | 0.3 | 4.3 | -7.9 | 1.4 | 73.0* | 6.2 | 19.9
O=C(CSc1ccccn1)Nc1nonc1[N+](=O)[O-] | -1.3 | 9.3 | 24.3 | 1.2 | 111.8* | 0.1 | 109.7* | Diaphorase 10uM=87.4*;Diaphorase 30uM=90.9*
O=C(O)c1cc(N2C(=O)C=CC2=O)cc(N2C(=O)C=CC2=O)c1 | 3.8 | -6.0 | · | · | 120.9* | 4.5 | 104.6* | Diaphorase 10uM=-22.5;Diaphorase 30uM=5.1
CCc1c(C)c(C#N)c2nc3ccccc3n2c1NCCCN(C)C | -1.0 | 26.1 | · | · | 10.0 | 3.6 | ·
SMILES | NPR2 activator | Neddyl block | A3G deaminase | APOBEC3A inh | PfGluPho inh | NPR1 activator | PfG6PD confirm | others
CCCCCCn1c(=O)n2n(c1=O)[C@@H]1CN(S(=O)(=O)c3ccc(C)cc3)C[C@]1(O)[C@@H](OC(=O)NCc1ccccc1)C2 | -6.5 | 3.0 | · | · | 66.8* | -1.6 | -15.5
CC1OC(OC2C(Oc3c(-c4ccc(O)cc4)oc4cc(O)cc(O)c4c3=O)OC(COC3O[C@@H](C)[C@H](O)[C@@H](O)C3O)C(O)C2O)C(O)C(O)C1O (some centres not stated) | 0.1 | -17.0 | 4.6 | -3.7 | -7.5 | 0.3 | ·
CCOc1ccc(/C=N/N2C(C)CCCC2C)cc1OC (configuration not stated) | -1.5 | 7.2 | -2.6 | -1.2 | -16.5 | 0.5 | ·
Cc1cc(=O)oc2cc(OC(C)C(=O)O)c(Cl)cc12 (configuration not stated) | 0.2 | 36.5 | -3.4 | -2.6 | -7.0 | 2.9 | ·
COc1cc(OC)cc(C(=O)Nc2cccc3c2CCCC3)c1 | -0.3 | 0.8 | -1.7 | -7.0 | -4.6 | -3.2 | ·
C=CCN1C(=O)[C@@H](CC(=O)NCc2cccs2)[C@]2(C(=O)OC)CCCCC=C12 | -4.3 | · | · | · | · | 1.9 | ·
COc1ccc(N2CSC3=C(C#N)C(c4cccc(OC)c4OC)CC(=O)N3C2)cc1 (configuration not stated) | -4.9 | -7.6 | 39.1 | -5.2 | 89.4* | 3.9 | 37.0
Cc1cccn2c(=O)c3cc(C(=O)NC4CCCCC4)c(=N)n(Cc4ccccc4)c3nc12 | -2.1 | · | -1.1 | 2.2 | 69.7* | 8.9 | -1.3
N#Cc1ccc(/C=C2\CC3(OC(=O)c4ccc(Cl)cc4)CCCN2C3)cc1 (configuration not stated) | -9.7 | · | · | · | · | -0.8 | ·
O=C1C=CC(=O)N1c1ccc2c(c1)Cc1cc(F)ccc1-2 | 15.9 | 3.2 | · | · | 83.8* | 8.7 | 44.8
O=C(COCc1ccccc1)N1CC[C@H]2[C@H](CCCN2Cc2ccc(F)cc2)C1 | 2.0 | · | · | · | · | 3.8 | ·
Cn1cc(S(=O)(=O)CC(=O)N2CCc3ccccc32)c2ccccc21 | -3.5 | 3.0 | 1.7 | 6.0 | 74.3* | -1.5 | 53.4* | Diaphorase 10uM=48.8;Diaphorase 30uM=45.6
O=C(CCl)N(O)c1ccc(C=Cc2ccccc2)cc1 | -2.7 | 2.7 | · | · | 62.1* | 20.9 | -5.5
CC(C)C[C@H]1COc2cccc(N3CCCC3)c2S(=O)(=O)N1C | -3.8 | · | · | · | · | -1.5 | ·
